Cruzain inh Det: qHTS Assay for Promiscuous and Specific Inhibitors of Cruzain (with detergent); purified cruzain, Z-FR-AMC fluorescence, 0.01% Triton; Potency, µM, inactives show max response, negative = inhibition, hits mostly inhibitors; 200,000 compounds, 0.43% hits;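 also: plate controls were neutral wells for no effect and buffer without enzyme for full effect; nearly all actives have a fitted effect of over 40% in size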
Target sequence (P25779 123-467 limits assumed): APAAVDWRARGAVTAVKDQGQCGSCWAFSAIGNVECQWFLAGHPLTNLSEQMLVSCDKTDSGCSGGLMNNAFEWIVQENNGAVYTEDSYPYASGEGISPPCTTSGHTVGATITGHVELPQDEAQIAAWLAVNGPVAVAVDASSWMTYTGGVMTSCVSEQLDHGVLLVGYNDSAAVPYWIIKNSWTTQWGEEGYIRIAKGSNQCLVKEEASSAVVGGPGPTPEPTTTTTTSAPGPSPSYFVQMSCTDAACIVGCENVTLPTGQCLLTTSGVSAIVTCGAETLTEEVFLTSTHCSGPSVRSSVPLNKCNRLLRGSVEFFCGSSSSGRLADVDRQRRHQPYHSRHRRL
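Cruzain (1.5 nM) preincubated 15 min at RT with compound in 100 mM sodium acetate pH 5.5, 5 mM DTT, 0.01% Triton X-100. Reaction started with 2 uM Z-FR-AMC; AMC fluorescence (ex 360/em 450 nm) change over 60 s gave rate.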
Cruzain inh noDet: qHTS Assay for Promiscuous and Specific Inhibitors of Cruzain (without detergent). 200,000 compounds, 2.3% hits. Potency, µM, for the others: max response, negative = inhibition, usual class: inhibitors. Cruzipain (Trypanosoma cruzi), P25779. AID 1476, 2009. purified cruzain, Z-FR-AMC fluorescence, no detergent;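 also: plate controls were enzyme without inhibitor for no effect and buffer without enzyme for full effect; nearly all actives have a fitted effect of over 40% in size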
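Purified cruzain at 1.5 nM, pre-incubated 15 min with compound at room temperature in 100 mM sodium acetate pH 5.5, 5 mM DTT, 0.00005% Triton X-100. Reaction started with 2 uM Z-FR-AMC; AMC fluorescence increase over 60 s gives rate.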
An asterisk follows results filed as active; ? = inconclusive. This is a sample that favours compounds with a hit; in the whole collection about 2.4% have one here. Calls follow the shape of the dose curve; as a rule, active = well fitted curve in the direction sought with a large enough effect; inconclusive = small, poorly fitted or top-dose-only effect, or another doubt; inactive = no such curve, though single readings can be large; an effect the other way counts as inactive or inconclusive. Potency is read from the fitted curve at half-maximal effect.

SMILES	Cruzain inh Det	Cruzain inh noDet
CCNc1cc(N2CCN(S(=O)(=O)c3ccc4c(c3)CCCC4)CC2)ccc1[N+](=O)[O-]	-2%	5µM*
CCc1nn2c(=O)cc(COC(=O)c3cccc(NC(=O)c4ccccc4C)c3)nc2s1	1%	-10%
Cc1ccc(S(=O)(=O)c2c(Nc3ccc(C)c(C)c3)sc(C(=O)c3ccc4c(c3)OCO4)c2N)cc1	-2%	2.5µM*
CC1(C)S[C@@H]2[C@H](NC(=O)C3(N)CCCCC3)C(=O)N2[C@@H]1C(=O)O	2%	0%
Cc1cc2nc(-c3cc(NC(=O)c4cc5ccccc5o4)ccc3Cl)oc2cc1C	-1%	13µM*
COc1ccc(CNC(=O)C2CCN(S(=O)(=O)Cc3ccccc3)CC2)cc1	1%	-7%
CN1C(=O)C2(c3ccccc31)N(c1ccc(Br)cc1)C(=O)CS2(=O)=O (stereo unspecified)	-1%	10µM*
CC(C)c1ccc(-c2nnc3n(CCc4ccccc4)c(=O)c4ccccc4n23)cc1	-5%	-8%
Cc1sc(NC(=O)c2ccc(OCC(C)C)cc2)c(C(N)=O)c1-c1ccc(Cl)cc1Cl	?	10µM*
COc1ccccc1C1CC(=O)Oc2cc3c(cc21)OCO3 (stereo unspecified)	-12%	16%
O=C(O)CCC(=O)c1cccc2ccccc12	-2%	-9%
COc1cc(NC(=O)c2cccs2)c(C(=O)OCC(=O)c2cc(C)n(-c3ccccc3)c2C)cc1OC	-11%	3.2µM*
COc1ccc(CNC(=O)C2CCN(S(=O)(=O)c3c(C)noc3/C=C/c3ccccc3F)CC2)cc1	-1%	-1%
O=C(Nc1cccc(C(=O)N2CCN(c3cccc(Cl)c3)CC2)c1)c1nsc2ccccc12	-1%	?
Cc1ccccc1N1CC(C(=O)Nc2nnc(SCC(=O)Nc3nccs3)s2)CC1=O (stereo unspecified)	-11%	-28%
COc1cc(Sc2ccc(C)cc2)c(OC)cc1N	1%	16µM*
CC1=CSC2=NC(=O)/C(=C\c3cccn3-c3ccc([N+](=O)[O-])cc3)C(=N)N12	-3%	?
Cc1ccc(-c2nc3ccccc3o2)cc1NC(=S)NC(=O)c1cc2ccccc2o1	-1%	6.3µM*
COc1ccccc1-c1cc(C(=O)Nc2cc(Cl)ccc2O)no1	-3%	-13%
Brc1ccccc1-c1nnc(CSc2nncn2-c2ccccc2)o1	2%	-8%
CCCCOc1ccc(S(=O)(=O)N2CCN(c3ccccc3OCC)CC2)cc1	5%	11%
N#Cc1c(NC(=S)NC(=O)c2ccccc2)sc2c1CCCC2	-3%	-24%
CCN(CC)c1ccc2cc(-c3nc(-c4ccc(Cl)cc4Cl)cs3)c(=O)oc2c1	2%	8%
Cc1ccc(C)c(N2CCN(S(=O)(=O)c3cc(C(=O)Nc4cc(Cl)cc(Cl)c4)ccc3F)CC2)c1	0%	-12%
CN1CCN(c2ccnc(-c3ccc(N(C)C)cc3)n2)CC1	-9%	-16%
SMILES	Cruzain inh Det	Cruzain inh noDet
COc1ccccc1CNc1ncnc2ccc(-c3ccccc3C#N)cc12	-6%	?
N#Cc1c(NC(=O)COC(=O)c2ccc(F)cc2)sc2c1CCC2	2%	?
COc1ccc(S(=O)(=O)NCC(c2ccco2)S(=O)(=O)c2cccs2)cc1C (stereo unspecified)	-4%	12%
C[C@@H](NC(=O)C1(N)CCCC1)C(=O)O	2%	10%
COC(=O)c1sc2cccc(F)c2c1S(=O)(=O)N1CCN(c2cccc(C)c2)C(C)C1 (stereo unspecified)	-5%	-25%
Cc1ccc(NC(=O)Nc2cn(CC(C)C)c(=O)c3ccccc23)cc1N(C)C	-6%	3%
CC1(C)CCC(=O)N[C@H]1CC(=O)C[C@H]1NC(=O)CCC1(C)C	-2%	7%
CCOc1ccc2nc(N(Cc3cccnc3)C(=O)c3ccco3)sc2c1	-9%	?
COc1cccc(CCNC(=O)c2cnc3sc(N4CCOCC4)nn3c2=O)c1	2%	11%
COC(=O)c1c(NC(=S)Nc2cc(OC)c(Cl)cc2OC)sc2c1CCCCC2	-2%	16µM*
O=C(Nc1ccccc1C(F)(F)F)Nc1cccc2ccccc12	8%	25µM*
CCOC(=O)N1CCN(C(=O)c2ccc3c(c2)N(Cc2ccccc2F)C(=O)c2ccccc2S3(=O)=O)CC1	0%	-9%
Cc1ccc2[nH]c(-c3ccccc3)cc(=O)c2c1	1%	-11%
CCS(=O)(=O)N1Cc2ccccc2CC1C(=O)Nc1ccc(C)cc1 (stereo unspecified)	-3%	?
CC(C)c1ccc2c(c1)NC(c1ccncc1)=NC(c1cccs1)=N2	-9%	2%
CC1=C(C(=O)Nc2ccc(C)cc2C)C(c2cccs2)n2nc(SCc3ccc(Cl)cc3)nc2N1 (stereo unspecified)	0%	3%
COc1ccc(Nc2ncnc3onc(C)c23)cc1Cl	-2%	-20%
O=C1c2ccccc2OC2(C=Cc3ccccc3O2)N1Cc1ccccc1 (stereo unspecified)	3%	25µM*
N#C/C(=C\c1ccc(OC(=O)c2ccc(Br)s2)cc1)c1nc2ccccc2[nH]1	-4%	5µM*
O=c1c2ccccc2nc(SCc2nnc(-c3ccccc3Br)o2)n1-c1ccccc1	-1%	32µM*
CC(C)N(C(=O)COC(=O)CNC(=O)c1ccc(Br)cc1)c1ccccc1	16µM*	16µM*
Cc1ccnc(NC(=S)NC(=O)/C=C/c2ccc(Cl)cc2)c1	3%	4µM*
COc1cccc(O)c1O	3%	-11%
CC1=C(c2ccc(C)c(C)c2)S(=O)(=O)N=C1N1CCC(C(=O)NCCc2ccc(Cl)cc2)CC1	-11%	?
COc1cc(NC(=O)CC(c2ccc(C)cc2)N2Cc3ccccc3C2=O)cc(OC)c1 (stereo unspecified)	-7%	-11%
SMILES	Cruzain inh Det	Cruzain inh noDet
COc1cccc(C2=NS(=O)(=O)N(C)C(C(=O)Nc3ccccc3SC)=C2)c1	-1%	13µM*
CCOc1ccc(N(Cc2cc3cc(C)ccc3[nH]c2=O)C(=O)c2cccc(Cl)c2)cc1	-3%	-17%
COc1cccc(C(=O)Nc2ccc(-c3nc4ccccc4s3)cc2Cl)c1	-3%	?
CCN=C(Nc1ccc2c(c1)OCO2)SC1CC(=O)N(c2ccccc2F)C1=O (stereo unspecified)	-4%	-8%
Cc1nn2c(C)c(C(=O)NCc3cccc(Br)c3)cnc2c1-c1ccccc1	-7%	0%
CCOc1ccccc1Nc1nc(-c2cccc(Cl)c2)c2c(n1)-c1ccccc1OC2	-15%	13%
CCCC1O[C@@H]2C[C@H]3[C@@H]4CCC5=CC(=O)C=C[C@]5(C)C4[C@@H](O)C[C@]3(C)[C@]2(C(=O)CO)O1 (stereo partly specified)	-14%	13%
CCOc1ccccc1-c1nc(-c2ccc(NC(=O)Cc3ccc(OC)cc3)cc2)no1	1%	7.9µM*
CCOC(=O)[C@H](CCc1ccccc1)N[C@@H](C)C(=O)N1[C@H](C(=O)O)C[C@H]2CCC[C@@H]21	-3%	-10%
O=C(O)CCCSc1ccccc1	3%	1%
Cc1ccc(NC(=O)Nc2nnc(CSCCOc3ccc(Cl)cc3)s2)cc1	0%	7.9µM*
